The results in this text go back to PubChem BioAssay (NCI).

This is part of a sample that, as a whole, favours compounds with a hit. Of some 83,000 tested, about 20% had one in any assay.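 Testing used 96-well plates and a 48-hour single-concentration exposure. Example: -40 means 40% of the starting cells died.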 Values without a mark were called inactive. Calls of active or inactive are those of the source. How the source made its calls: active means growth percent below 10; inactive means the rest.

This experiment concerns HL-60(TB) leukemia. Description: NCI-60 one-dose screen, 48 h (100 = growth as untreated, 0 = no growth, -100 = all killed). The conditions noted are these: 10 µM unless noted.
In the case of `OCc1cn(-c2ccc(Cl)cc2)nc1-c1ccc(O)cc1`, the growth is 51.7%.
On to `CCOC(=O)c1cn2ncnc(Oc3ccc(NC(=O)NCCN4CCN(C)CC4)c(Cl)c3)c2c1C`, for which the growth was 96.9%.
For `N=C(N)c1ccc(-c2ccc(-c3ccccc3)o2)o1` the value was -17% (active).
In the case of `Cn1c2ccccc2c2nnc(N/N=C/c3ccccn3)nc21`, the growth is -46.1% (active).
For `CS(=O)(=O)c1ccc(N/N=C/c2c(-c3ccc(S(C)(=O)=O)cc3)[nH]c3ccc(F)cc23)cc1` the value was -14.6% (active); for `CSc1ccc2c(c1)C(N1CCN(C)CC1)Cc1ccccc1S2` (stereo not given), 52.7%.
With `CCCOC(=O)c1c(C)n(C)c2scc[n+]12`, the growth is 92.6%.
In the case of `COc1ccc(/C=C/C(=O)c2ccc(O)c(CN3CCN(c4cc5c(cc4F)c(=O)c(C(=O)O)cn5C4CC4)CC3)c2)cc1`, the growth was 0.375% (active).
For `Cc1cccc(-c2cc(O)c(C(=O)N3CCOCC3)s2)c1` the value was 24.5%; for `Cc1cc(C)c(NC(=O)c2sc3nc4c(cc3c2N)CN(Cc2ccccc2)CC4)c(C)c1`, -10.3% (active).
For `C=C1C(=O)O[C@H]2[C@H]1CC/C(CNC(=O)/C=C/c1ccccc1)=C\CC[C@@]1(C)O[C@@H]21` the value was -31.3% (active).
In the case of `COc1cc2c(cc1OCCCN1CCN(C(=S)SCCC(C#N)(c3ccccc3)c3ccccc3)CC1)N=C[C@@H]1CCCN1C2=O`, the growth is 0.178% (active).
In the case of `COc1cc2c(cc1OC)C(=O)C(CC1CCN(C(=O)Nc3ccc(C)cc3)CC1)C2` (stereo not given), the growth was 125%.
For `COc1ccc(-c2nc(SCC(C)C)nc(Nc3ccc([N+](=O)[O-])cc3)c2C#N)cc1` the value was 90.5%; for `CC/C(=C(/c1ccc(Cl)cc1)c1ccc(OCCN2CCCCC2)cc1)c1ccc(OC)cc1`, 24%; for `N#Cc1c(N)n(C2OC(CO)C(O)C2O)c2ncnc(N)c12` (stereo not given), -67.1% (active).
For `O=C(COc1ccc(/C=C2\Cc3ccccc3C2=O)cc1)c1ccc(Cl)cc1` the value was 118%; for `CCCCCCOc1ccc(/C=N/NC(N)=S)cc1`, 8.79% (active); for `CCOC(=O)c1ccc(-c2ccc3cc(OC)ccc3c2)nc1C`, 91.2%.
Consider `COc1ccccc1N1CCCSC1=Nc1ccccc1`, for which the growth was 50.1%.
For `Nc1nc(Nc2ccccc2SSc2ccccc2Nc2nc(N)nc(-c3ccc(C(F)(F)F)cc3)n2)nc(-c2ccc(C(F)(F)F)cc2)n1` the value was -17% (active); for `Cc1ccc(S(=O)(=O)Nc2cc(Sc3ccccc3)c(O)c3ccccc23)cc1`, -31.2% (active); for `COc1cc(N=Nc2ccc(N)cc2)c(OC)cc1N=Nc1ccccc1.[Cl][Zn][Cl]`, 73.5%.
For `COc1ccc(-c2nc(-c3nc4ccc(OC)cc4[nH]3)cc3c2[nH]c2ccccc23)cc1` the value was 34.7%; for `Cc1nc2ccccc2c(/C=C/c2ccc(Cl)cc2)c1C(=O)/C=C/c1cccs1`, 59.5%.
For `COc1ccc(-c2nc(C#N)c(NCC(c3ccc(Cl)cc3)N3CCCCC3)o2)cc1` (stereo not given) the value was 74.3%.
For the molecule `CC(C)COc1nc2c(c(=O)n(C)c(=O)n2C)n1C`, the growth is 97%.
For the molecule `O=[N+]([O-])c1ccc(/C=C/C=C/c2ccccc2)c(Cl)c1`, the growth is 91.9%.
For `Cc1nc2ccccc2c(/C=C/c2ccccc2)c1C(=O)/C=C/c1ccccc1` the value was 23.1%; for `COc1cccc(C(Cc2ccccc2)Nc2ccccc2)c1OC` (stereo not given), 96.3%.
For `COc1ccc(Br)c(C=O)c1` the value was -16.3% (active); for `CCOC(=O)C/C(=N\Nc1cc(=O)[nH]c2ccc(Br)cc12)C(=O)OCC`, -7.84% (active); for `CCOC(=O)c1c(C)nc2ccccc2c1/C=C/c1ccc(OC)cc1`, 83.3%.
For `CCOC(=O)c1ccc(NC(=O)NC2=NCCS2)cc1` the value was 13.5%.
In the case of `O=C(Cc1ccc(F)cc1)c1ccccc1`, the growth is 108%.
For the molecule `CCC(CCCN(CC)CCc1ccccc1)OC(=O)c1cc(OC)c(OC)c(OC)c1` (stereo not given), the growth was 95%.
For `O=C1OC(c2ccccc2)=N/C1=C\c1ccc([N+](=O)[O-])cc1` the value was 119%.
For the molecule `CC(C)NC[C@@H](C(=O)N1CCN(c2ncnc3c2[C@H](C)C[C@H]3O)CC1)c1ccc(Cl)cc1`, the growth was 82%.
Take `CCO/C=C1\SC(=S)N(c2cccc(C)c2)C1=O`: the growth is 99%.
For `O=c1c2ccccc2sc2c(NCCCNCCO)nc3ccccc3c12` the value was 7.81% (active).
